Reference: PubChem BioAssay AID2241 (Broad Institute, 2010)
In all, about 21,000 compounds went through this assay and about 110 (0.52%) were called active. Many of the other results were omitted from the sample, so actives are more common in it than they were. A number with no mark means an inactive call.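 Rule for the calls: active = most replicate scores above 10, or exactly half above 10 with mean activity above 10; inconclusive = mean activity below 10 while half the replicates exceed 10; inactive = most replicate scores below 10.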

Test: caspase activation in A1-primed MEFs – cell-based, CaspaseGlo luminescence, A1 inhibitor project, primary screen (AID 2241);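 note: effector caspase 3 and 7 activity cleaving a DEVD luciferin substrate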
Conditions: MEF A1-2A-BIM cells, caspase-Glo luminescence, 3 h; hits give high values; percent of clofoctol signal, DMSO as zero; concentration not given here

Structure (SMILES)	caspase activation
CCN(CC)C(=O)c1ccc(N(Cc2ccccc2Cl)S(C)(=O)=O)cc1	-0.556%
Cc1ccc(CSc2nnc(OC(=O)N(C)C)n2-c2cccc(Cl)c2)cc1	-0.0343%
CN[C@@H]1C[C@H]2O[C@@](C)([C@@H]1OC)n1c3ccccc3c3c4c(c5c6ccccc6n2c5c31)C(=O)NC4	81% (active)
CC1N=C(c2ccccc2)c2ccccc2N(CCCOc2ccc(F)cc2)C1=O (stereo not given)	-0.726%
C[C@H]1O[C@@H](O[C@H]2CC[C@]3(CO)C4CC[C@]5(C)[C@@H](C6=CC(=O)OC6)CC[C@]5(O)[C@@H]4CC[C@H]3C2)[C@H](O)[C@H](O)[C@@H]1O[C@@H]1O[C@H](CO)[C@@H](O)[C@H](O)[C@H]1O (stereo not given in full)	-0.142%
